In PubChem BioAssay (NCATS):
Records with an inconclusive call do not appear. Active and inactive are the calls of the source. Unless noted, calls come from the whole dose curve.

How the values were obtained:
[1] = qHTS for Inhibitors of the Functional Ribonucleoprotein Complex (vRNP) of Lassa (LASV) Arenavirus: LASV Primary Screen - GLuc reporter signal (AID 1347082; calls by dose curve; tested in HEK293 reporter line; note: nearly all actives have a fitted effect of over 60% in size); conditions: LASV minigenome vRNP, Gaussia luciferase reporter; series mostly up to 57.5 µM
[2] = qHTS for Inhibitors of the Functional Ribonucleoprotein Complex (vRNP) of Lassa (LASV) Arenavirus: Viability assay - alamar blue signal for LASV Primary Screen (AID 1347083; calls by dose curve; tested in HEK293 reporter line; note: nearly all actives have a fitted effect of over 80% in size); conditions: cell viability, alamar blue fluorescence (LASV minigenome counter-screen); series mostly up to 57.5 µM
[3] = qHTS for Inhibitors of the Functional Ribonucleoprotein Complex (vRNP) of Lymphocytic Choriomeningitis Arenaviruses (LCMV): Viability assay - alamar blue signal for LCMV Primary Screen (AID 1347085; calls by dose curve; tested in HEK293 reporter line; note: nearly all actives have a fitted effect of over 80% in size); conditions: alamar blue viability counter-screen, LCMV vRNP screen cells; series mostly up to 57.5 µM
[4] = target: Nucleoprotein (Lymphocytic choriomeningitis virus (strain Armstrong)) (UniProt P09992); test: qHTS for Inhibitors of the Functional Ribonucleoprotein Complex (vRNP) of Lymphocytic Choriomeningitis Arenaviruses (LCMV): LCMV Primary Screen - GLuc reporter signal (AID 1347086); conditions: LCMV minigenome vRNP cell assay, Gaussia luciferase reporter; series mostly up to 57.5 µM; note: nearly all actives have a fitted effect of over 70% in size
% is set by controls: 0 for no effect and ±100 for the full control effect.

Sequence of Nucleoprotein (Lymphocytic choriomeningitis virus (strain Armstrong)) (P09992 whole entry, looked up): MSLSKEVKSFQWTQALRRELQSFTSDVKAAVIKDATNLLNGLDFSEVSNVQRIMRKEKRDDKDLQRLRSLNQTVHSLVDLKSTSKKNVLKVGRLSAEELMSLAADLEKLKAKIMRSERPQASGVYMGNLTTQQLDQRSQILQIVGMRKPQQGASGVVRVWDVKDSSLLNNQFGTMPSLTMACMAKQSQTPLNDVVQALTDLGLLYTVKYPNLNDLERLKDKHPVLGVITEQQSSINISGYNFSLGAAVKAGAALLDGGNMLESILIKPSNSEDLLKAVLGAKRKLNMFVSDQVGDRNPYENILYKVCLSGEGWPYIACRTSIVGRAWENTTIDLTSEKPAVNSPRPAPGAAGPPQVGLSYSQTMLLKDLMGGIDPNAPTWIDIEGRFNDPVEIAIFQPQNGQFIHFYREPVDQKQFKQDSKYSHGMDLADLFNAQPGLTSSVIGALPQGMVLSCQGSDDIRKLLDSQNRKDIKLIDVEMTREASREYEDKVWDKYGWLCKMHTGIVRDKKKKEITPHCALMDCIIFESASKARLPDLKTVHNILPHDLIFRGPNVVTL

COC(=O)C1=C(C)NC(C)=C(C(=O)OCCc2ccc(N3CCN(C(c4ccccc4)c4ccccc4)CC3)cc2)C1c1cccc([N+](=O)[O-])c1 (centres undefined)
inactive: Potency [1] | Potency [2] | Potency [3] | Potency [4]

C[N+](C)(C)CCOC(N)=O
inactive: Potency [1] | Potency [2] | Potency [3] | Potency [4]

O=C(O)c1ccccc1S
inactive: Potency [1] | Potency [2] | Potency [3] | Potency [4]

O=C(O)Cc1csc(-c2ccc(Cl)cc2)n1
inactive: Potency [1] | Potency [2] | Potency [3] | Potency [4]

CN(C)CCN(Cc1ccsc1)c1ccccn1
inactive: Potency [1] | Potency [2] | Potency [3] | Potency [4]

CC(=O)NCc1c(I)c(NC(C)=O)c(I)c(C(=O)O)c1I
inactive: Potency [1] | Potency [2] | Potency [3] | Potency [4]

O=C(O)c1[nH]n(-c2ccc(S(=O)(=O)O)cc2)c(=O)c1N=Nc1ccc(S(=O)(=O)O)cc1
inactive: Potency [1] | Potency [2] | Potency [3] | Potency [4]

CCCCCCCCCCCCSCCOCCO
inactive: Potency [1] | Potency [2] | Potency [3] | Potency [4]

CN[C@@H](C)Cc1ccccc1
inactive: Potency [1] | Potency [2] | Potency [3] | Potency [4]

Cc1c(F)c(N2CCNC(C)C2)cc2c1c(=O)c(C(=O)O)cn2C1CC1 (centres undefined)
inactive: Potency [1] | Potency [2] | Potency [3] | Potency [4]

CCCCCC(C)N (centres undefined)
inactive: Potency [1] | Potency [2] | Potency [3] | Potency [4]

Oc1ccc(OCc2ccccc2)cc1
inactive: Potency [1] | Potency [2] | Potency [3] | Potency [4]

Cc1onc(-c2c(Cl)cccc2Cl)c1C(=O)Cl
inactive: Potency [1] | Potency [2] | Potency [3] | Potency [4]

NS(=O)(=O)c1cc(C2(O)NC(=O)c3ccccc32)ccc1Cl (centres undefined)
inactive: Potency [1] | Potency [2] | Potency [3] | Potency [4]

Cc1c(NC(C)C)c(=O)n(-c2ccccc2)n1C
inactive: Potency [1] | Potency [2] | Potency [3] | Potency [4]

CC(C)(C)C(=O)Oc1ccc(S(=O)(=O)Nc2ccccc2C(=O)NCC(=O)O)cc1
inactive: Potency [1] | Potency [2] | Potency [3] | Potency [4]

OC[C@H]1O[C@@H]2O[C@H]3[C@H](O)[C@@H](O)[C@@H](O[C@H]4[C@H](O)[C@@H](O)[C@@H](O[C@H]5[C@H](O)[C@@H](O)[C@@H](O[C@H]6[C@H](O)[C@@H](O)[C@@H](O[C@H]7[C@H](O)[C@@H](O)[C@@H](O[C@H]8[C@H](O)[C@@H](O)[C@@H](O[C@H]1[C@H](O)[C@H]2O)O[C@@H]8CO)O[C@@H]7CO)O[C@@H]6CO)O[C@@H]5CO)O[C@@H]4CO)O[C@@H]3CO
inactive: Potency [1] | Potency [2] | Potency [3] | Potency [4]

CC(=O)Nc1ccc(/C=N/NC(N)=S)cc1
inactive: Potency [1] | Potency [2] | Potency [3] | Potency [4]

CC(CCc1ccc(O)cc1)NCCc1ccc(O)c(O)c1 (centres undefined)
inactive: Potency [1] | Potency [2] | Potency [3] | Potency [4]

CC(CCc1ccccc1)NCC(O)c1ccc(O)c(C(N)=O)c1 (centres undefined)
inactive: Potency [1] | Potency [2] | Potency [3] | Potency [4]

O=C(O)c1ccccc1Nc1cccc(C(F)(F)F)c1
inactive: Potency [1] | Potency [2] | Potency [3] | Potency [4]

CC(C)(C)c1cc(C=O)cc(C(C)(C)C)c1O
inactive: Potency [1] | Potency [2] | Potency [3] | Potency [4]

CC(=O)N[C@@H](CC(C)C)C(=O)O
inactive: Potency [1] | Potency [2] | Potency [3] | Potency [4]

O=C(O)c1c(O)c(-c2ccccc2)nc2ccccc12
inactive: Potency [1] | Potency [2] | Potency [3] | Potency [4]

C[C@@H]1CCC[C@H](C)N1
inactive: Potency [1] | Potency [2] | Potency [3] | Potency [4]

N[C@@H](Cc1cc(I)c(Oc2ccc(O)c(I)c2)c(I)c1)C(=O)O
inactive: Potency [1] | Potency [2] | Potency [3] | Potency [4]

CN(CC1(C)CCCO1)S(=O)(=O)c1ccc(Cl)c(S(N)(=O)=O)c1 (centres undefined)
inactive: Potency [1] | Potency [2] | Potency [3] | Potency [4]

NC(N)=Nc1nc(CSCC/C(N)=N/S(N)(=O)=O)cs1
inactive: Potency [1] | Potency [2] | Potency [3] | Potency [4]

NCC[C@H](O)C(=O)N[C@@H]1C[C@H](N)[C@@H](O[C@H]2O[C@H](CN)[C@@H](O)[C@H](O)[C@@H]2O)[C@H](O)[C@@H]1O[C@H]1O[C@H](CO)[C@@H](O)[C@H](N)[C@@H]1O
inactive: activity change, negative = inhibition [1] -6.8% [at 0.757 µM] | activity change, negative = reduced viability [2] -4.3% [at 0.757 µM] | activity change, negative = lower viability [3] -4.65% [at 0.757 µM] | activity change, negative = inhibition [4] 19.2% [at 0.757 µM]

NS(=O)(=O)c1cc2c(cc1C(F)(F)F)NC(Cc1ccccc1)NS2(=O)=O (centres undefined)
inactive: Potency [1] | Potency [2] | Potency [3] | Potency [4]

CCCCCCCC(=O)OCC(COC(=O)CCCCCCC)OC(=O)CCCCCCC
inactive: Potency [1] | Potency [2] | Potency [3] | Potency [4]
